# Test results taken from the supplement of paper PMC8728848.
# Only a selection was taken, and the strongest signals are over-represented in it overall.
# Legend:
# Assay in all cases: glycan array binding signal (z-score within array); higher = stronger binding
# Conditions in all cases: glycan notation: IUPAC condensed, linker removed
# [1] = molecular target: Fuc(a1-2)Gal(b1-3)GalNAc(b1-4)[Neu5Ac(a2-3)]Gal(b1-4)Glc
# Procedure, shortened: (§1)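 Arrays were curated from the Consortium for Functional Glycomics database, 3228 in total, and kept only where the protein sequence was available. Binding is expressed as a within-array Z-score. This score was averaged across arrays of the same protein sequence at different concentrations or buffers and across linkers, and negative values can be read as non-binding.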
# [2] = molecular target: Fuc(a1-2)Gal(b1-3)[Fuc(a1-4)]GlcNAc
# Procedure, shortened: as §1
# [3] = molecular target: Fuc(a1-2)Gal(b1-4)GlcNAc(b1-2)[Fuc(a1-2)Gal(b1-4)GlcNAc(b1-4)]Man(a1-3)[Fuc(a1-2)Gal(b1-4)GlcNAc(b1-2)Man(a1-6)]Man(b1-4)GlcNAc(b1-4)GlcNAc
# Procedure, shortened: as §1
# [4] = molecular target: Fuc(a1-2)Gal(b1-4)[Fuc(a1-3)]GlcNAc(b1-3)Gal(b1-4)[Fuc(a1-3)]GlcNAc
# Procedure, shortened: as §1
# [5] = molecular target: Fuc(a1-2)Gal3S(b1-4)GlcNAc
# Procedure, shortened: as §1
# [6] = molecular target: Fuc(a1-2)[Gal(a1-3)]Gal(b1-4)[Fuc(a1-3)]GlcNAc(b1-3)GalNAc
# Procedure, shortened: as §1
# [7] = molecular target: Fuc(a1-2)[GalNAc(a1-3)]Gal(b1-3)GlcNAc(b1-2)Man(a1-3)[Fuc(a1-2)[GalNAc(a1-3)]Gal(b1-3)GlcNAc(b1-2)Man(a1-6)]Man(b1-4)GlcNAc(b1-4)[Fuc(a1-6)]GlcNAc
# Procedure, shortened: as §1
# Gal(a1-2)Gal = molecular target: Gal(a1-2)Gal
# Procedure, shortened: as §1
# [8] = molecular target: Gal(a1-3)Gal(b1-3)[Fuc(a1-4)]GlcNAc(b1-2)Man(a1-3)[Gal(a1-3)Gal(b1-3)[Fuc(a1-4)]GlcNAc(b1-2)Man(a1-6)]Man(b1-4)GlcNAc(b1-4)GlcNAc
# Procedure, shortened: as §1
# Gal(a1-3)Gal(b1-4)GlcNAc = molecular target: Gal(a1-3)Gal(b1-4)GlcNAc
# Procedure, shortened: as §1
# Gal(a1-4)Gal(b1-4)GlcNAc = molecular target: Gal(a1-4)Gal(b1-4)GlcNAc
# Procedure, shortened: as §1
# [9] = molecular target: Gal(b1-3)GlcNAc(b1-2)Man(a1-3)[GlcNAc(b1-4)][Gal(b1-3)GlcNAc(b1-2)Man(a1-6)]Man(b1-4)GlcNAc(b1-4)GlcNAc
# Procedure, shortened: as §1
# [10] = molecular target: Gal(b1-3)GlcNAc(b1-3)Gal(b1-4)[Fuc(a1-3)]GlcNAc
# Procedure, shortened: as §1
# [11] = molecular target: Gal(b1-4)GlcNAc(b1-2)Man(a1-6)[GlcNAc(b1-2)Man(a1-3)]Man(b1-4)GlcNAc(b1-4)GlcNAc
# Procedure, shortened: as §1
# [12] = molecular target: Gal(b1-4)GlcNAc(b1-3)Gal(b1-4)GlcNAc(b1-2)[Gal(b1-4)GlcNAc(b1-3)Gal(b1-4)GlcNAc(b1-6)]Man(a1-6)[Gal(b1-4)GlcNAc(b1-3)Gal(b1-4)GlcNAc(b1-2)Man(a1-3)]Man(b1-4)GlcNAc(b1-4)GlcNAc
# Procedure, shortened: as §1
# [13] = molecular target: Gal(b1-4)GlcNAc(b1-3)Gal(b1-4)GlcNAc(b1-3)Gal(b1-4)GlcNAc(b1-3)Gal(b1-4)GlcNAc(b1-2)Man(a1-3)[Gal(b1-4)GlcNAc(b1-3)Gal(b1-4)GlcNAc(b1-3)Gal(b1-4)GlcNAc(b1-3)Gal(b1-4)GlcNAc(b1-2)Man(a1-6)]Man(b1-4)GlcNAc(b1-4)[Fuc(a1-6)]GlcNAc
# Procedure, shortened: as §1
# [14] = molecular target: Gal(b1-4)GlcNAc(b1-3)Gal(b1-4)GlcNAc(b1-3)Gal(b1-4)GlcNAc(b1-3)Gal(b1-4)GlcNAc(b1-3)Gal(b1-4)GlcNAc(b1-2)Man(a1-3)[Gal(b1-4)GlcNAc(b1-3)Gal(b1-4)GlcNAc(b1-3)Gal(b1-4)GlcNAc(b1-3)Gal(b1-4)GlcNAc(b1-3)Gal(b1-4)GlcNAc(b1-2)Man(a1-6)]Man(b1-4)GlcNAc(b1-4)[Fuc(a1-6)]GlcNAc
# Procedure, shortened: as §1
# [15] = molecular target: Gal(b1-4)GlcNAc(b1-3)Gal(b1-4)GlcNAc(b1-3)Gal(b1-4)GlcNAc(b1-3)Gal(b1-4)GlcNAc(b1-3)Gal(b1-4)GlcNAc(b1-2)[Gal(b1-4)GlcNAc(b1-3)Gal(b1-4)GlcNAc(b1-3)Gal(b1-4)GlcNAc(b1-3)Gal(b1-4)GlcNAc(b1-3)Gal(b1-4)GlcNAc(b1-6)]Man(a1-6)[Gal(b1-4)GlcNAc(b1-3)Gal(b1-4)GlcNAc(b1-3)Gal(b1-4)GlcNAc(b1-3)Gal(b1-4)GlcNAc(b1-3)Gal(b1-4)GlcNAc(b1-2)Man(a1-3)]Man(b1-4)GlcNAc(b1-4)[Fuc(a1-6)]GlcNAc
# Procedure, shortened: as §1
# [16] = molecular target: Gal(b1-4)GlcNAc(b1-6)GalNAc
# Procedure, shortened: as §1
# Gal(b1-4)GlcNAc6P = molecular target: Gal(b1-4)GlcNAc6P
# Procedure, shortened: as §1
# Gal3S(b1-3)GalNAc = molecular target: Gal3S(b1-3)GalNAc
# Procedure, shortened: as §1
# [17] = molecular target: GalNAc(a1-3)GalNAc(b1-3)Gal(a1-4)Gal(b1-4)Glc
# Procedure, shortened: as §1
# [18] = molecular target: GalNAc(b1-4)GlcNAc(b1-2)Man(a1-3)[GalNAc(b1-4)GlcNAc(b1-2)Man(a1-6)]Man(b1-4)GlcNAc(b1-4)GlcNAc
# Procedure, shortened: as §1
# GalNAc3S(b1-4)GlcNAc3S = molecular target: GalNAc3S(b1-4)GlcNAc3S
# Procedure, shortened: as §1
# Glc(a1-6)Glc(a1-6)Glc = molecular target: Glc(a1-6)Glc(a1-6)Glc
# Procedure, shortened: as §1
# Glc(b1-4)Glc = molecular target: Glc(b1-4)Glc
# Procedure, shortened: as §1
# [19] = molecular target: GlcNAc(a1-4)Gal(b1-4)GlcNAc(b1-3)Gal(b1-4)GlcNAc
# Procedure, shortened: as §1
# [20] = molecular target: GlcNAc(a1-4)Gal(b1-4)GlcNAc(b1-3)Gal(b1-4)GlcNAc(b1-3)Gal(b1-4)GlcNAc
# Procedure, shortened: as §1
# [21] = molecular target: GlcNAc(b1-3)Gal(b1-4)GlcNAc(b1-3)Gal(b1-4)GlcNAc(b1-2)Man(a1-3)[GlcNAc(b1-3)Gal(b1-4)GlcNAc(b1-3)Gal(b1-4)GlcNAc(b1-2)Man(a1-6)]Man(b1-4)GlcNAc(b1-4)[Fuc(a1-6)]GlcNAc
# Procedure, shortened: as §1
# [22] = molecular target: GlcNAc(b1-3)Gal(b1-4)GlcNAc(b1-3)Gal(b1-4)GlcNAc(b1-3)Gal(b1-4)GlcNAc(b1-3)Gal(b1-4)GlcNAc(b1-2)Man(a1-3)[GlcNAc(b1-3)Gal(b1-4)GlcNAc(b1-3)Gal(b1-4)GlcNAc(b1-3)Gal(b1-4)GlcNAc(b1-3)Gal(b1-4)GlcNAc(b1-2)Man(a1-6)]Man(b1-4)GlcNAc(b1-4)GlcNAc
# Procedure, shortened: as §1
# GlcNAc(b1-3)Man = molecular target: GlcNAc(b1-3)Man
# Procedure, shortened: as §1
# [23] = molecular target: GlcNAc(b1-6)Gal(b1-4)GlcNAc
# Procedure, shortened: as §1
# Kdn(a2-3)Gal(b1-4)Glc = molecular target: Kdn(a2-3)Gal(b1-4)Glc
# Procedure, shortened: as §1
# Kdn(a2-3)Gal(b1-4)GlcNAc = molecular target: Kdn(a2-3)Gal(b1-4)GlcNAc
# Procedure, shortened: as §1
# [24] = molecular target: Man(a1-3)[Man(a1-6)]Man(b1-4)GlcNAc(b1-4)GlcNAc
# Procedure, shortened: as §1
# Man(b1-4)GlcNAc = molecular target: Man(b1-4)GlcNAc
# Procedure, shortened: as §1
# Neu5Ac(a2-3)Gal = molecular target: Neu5Ac(a2-3)Gal
# Procedure, shortened: as §1
# [25] = molecular target: Neu5Ac(a2-3)Gal(b1-3)[Fuc(a1-4)]GlcNAc
# Procedure, shortened: as §1
# [26] = molecular target: Neu5Ac(a2-3)Gal(b1-3)[Fuc(a1-4)]GlcNAc(b1-3)Gal(b1-3)[Fuc(a1-4)]GlcNAc
# Procedure, shortened: as §1
# [27] = molecular target: Neu5Ac(a2-3)Gal(b1-3)[GlcNAc(b1-6)]GalNAc
# Procedure, shortened: as §1
# [28] = molecular target: Neu5Ac(a2-3)Gal(b1-4)GlcNAc
# Procedure, shortened: as §1
# [29] = molecular target: Neu5Ac(a2-3)Gal(b1-4)GlcNAc(b1-6)[Neu5Ac(a2-3)Gal(b1-3)]GalNAc
# Procedure, shortened: as §1
# [30] = molecular target: Neu5Ac(a2-6)Gal(b1-4)GlcNAc(b1-2)Man(a1-3)[Neu5Ac(a2-6)Gal(b1-4)GlcNAc(b1-2)Man(a1-6)]Man(b1-4)GlcNAc(b1-4)[Fuc(a1-6)]GlcNAc
# Procedure, shortened: as §1
# [31] = molecular target: Neu5Ac(a2-6)Gal(b1-4)GlcNAc(b1-2)Man(a1-6)[GlcNAc(b1-2)Man(a1-3)]Man(b1-4)GlcNAc(b1-4)GlcNAc
# Procedure, shortened: as §1
# [32] = molecular target: Neu5Ac(a2-6)Gal(b1-4)GlcNAc(b1-3)Gal(b1-4)GlcNAc(b1-2)Man(a1-3)[Neu5Ac(a2-6)Gal(b1-4)GlcNAc(b1-3)Gal(b1-4)GlcNAc(b1-2)Man(a1-6)]GalNAc
# Procedure, shortened: as §1
# [33] = molecular target: Neu5Ac(a2-6)Gal(b1-4)GlcNAc(b1-3)Gal(b1-4)GlcNAc(b1-6)[Gal(b1-3)]GalNAc
# Procedure, shortened: as §1
# [34] = molecular target: Neu5Ac(a2-8)Neu5Ac(a2-8)Neu5Ac
# Procedure, shortened: as §1
# [35] = molecular target: Neu5Ac9Ac(a2-3)Gal(b1-3)GlcNAc
# Procedure, shortened: as §1
# [36] = molecular target: Neu5Gc(a2-3)Gal(b1-4)GlcNAc
# Procedure, shortened: as §1
# [37] = molecular target: Neu5Gc(a2-6)Gal(b1-4)GlcNAc
# Procedure, shortened: as §1
binder,measurement,setting,value
"LICBM33A (Lactococcus lactis), Q9CE94 (protein) MKKLLTGLLVAAGLLSVSLLIKTDTVSAHGYVQSPPARGYQGQLDSQSLGWTAAFNIYGNVISNPQSLEAPKGFPECGPADGRIASANGGLGQIGDFVLDNQTSSRWKKTSISTGSNIFTWKYTAPHKTTKWHYYMTKTGWDQNAPLKHSELELIGTINHDGSPATNNLSHTINIPTDRSGYHIVLAVWDVADTSNAFYNVIDINVNNKNASSQVFGPFL",glycan array binding signal (z-score),[1],-0.276
same,glycan array binding signal (z-score),[2],-0.377
same,glycan array binding signal (z-score),[3],6.68
same,glycan array binding signal (z-score),[4],-0.587
same,glycan array binding signal (z-score),[5],3.62
same,glycan array binding signal (z-score),[6],-1.52
same,glycan array binding signal (z-score),[7],-0.211
same,glycan array binding signal (z-score),Gal(a1-2)Gal,-0.28
same,glycan array binding signal (z-score),[8],-0.268
same,glycan array binding signal (z-score),Gal(a1-3)Gal(b1-4)GlcNAc,-0.436
same,glycan array binding signal (z-score),Gal(a1-4)Gal(b1-4)GlcNAc,0.111
same,glycan array binding signal (z-score),[9],-0.473
same,glycan array binding signal (z-score),[10],-0.324
same,glycan array binding signal (z-score),[11],-0.512
same,glycan array binding signal (z-score),[12],0.114
same,glycan array binding signal (z-score),[13],4.11
same,glycan array binding signal (z-score),[14],6.2
same,glycan array binding signal (z-score),[15],6.18
same,glycan array binding signal (z-score),[16],-0.959
same,glycan array binding signal (z-score),Gal(b1-4)GlcNAc6P,0.236
same,glycan array binding signal (z-score),Gal3S(b1-3)GalNAc,-0.215
same,glycan array binding signal (z-score),[17],-0.96
same,glycan array binding signal (z-score),[18],-0.578
same,glycan array binding signal (z-score),GalNAc3S(b1-4)GlcNAc3S,-0.284
same,glycan array binding signal (z-score),Glc(a1-6)Glc(a1-6)Glc,0.839
same,glycan array binding signal (z-score),Glc(b1-4)Glc,-0.321
same,glycan array binding signal (z-score),[19],-0.4
same,glycan array binding signal (z-score),[20],-0.457
same,glycan array binding signal (z-score),[21],-0.307
same,glycan array binding signal (z-score),[22],4.98
same,glycan array binding signal (z-score),GlcNAc(b1-3)Man,0.023
same,glycan array binding signal (z-score),[23],-0.043
same,glycan array binding signal (z-score),Kdn(a2-3)Gal(b1-4)Glc,0.82
same,glycan array binding signal (z-score),Kdn(a2-3)Gal(b1-4)GlcNAc,-0.667
same,glycan array binding signal (z-score),[24],0.527
same,glycan array binding signal (z-score),Man(b1-4)GlcNAc,-0.147
same,glycan array binding signal (z-score),Neu5Ac(a2-3)Gal,0.406
same,glycan array binding signal (z-score),[25],3.52
same,glycan array binding signal (z-score),[26],3.37
same,glycan array binding signal (z-score),[27],1.55
same,glycan array binding signal (z-score),[28],0.435
same,glycan array binding signal (z-score),[29],-0.471
same,glycan array binding signal (z-score),[30],4.31
same,glycan array binding signal (z-score),[31],4.26
same,glycan array binding signal (z-score),[32],4.82
same,glycan array binding signal (z-score),[33],-0.512
same,glycan array binding signal (z-score),[34],-0.117
same,glycan array binding signal (z-score),[35],0.017
same,glycan array binding signal (z-score),[36],-0.141
same,glycan array binding signal (z-score),[37],-0.606
